Screens: PubChem, National Center for Advancing Translational Sciences (NCATS)
In the library only some 11% were active in any assay of this set; here they are far more common.
PNC assembly inh – High Content Assay for Compounds that inhibit the Assembly of the Perinucleolar Compartment; PC3M PTB-GFP, PNC prevalence imaging, 16 h; stronger effect = lower value; activity change (PNC), negative = inhibition, % at 10 µM; 140,000 compounds, 3.1% hits; AID 2417, 2010;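 active means readout at or below -70, meaning at least 70% loss of cells showing the perinucleolar compartment, a nuclear body marking cancer cells; inconclusive means readout between -30 and a set limit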;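 further: plate controls were DMSO wells for no effect and camptothecin positive control wells for full effect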
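Compounds are pinned in duplicate onto adhered PC3M cells stably expressing GFP-tagged PTB and incubated 16 h at 37 C. Cells are then fixed, nuclei stained with Hoechst, and PNC-positive cells counted.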
ALDH1A1 inh – qHTS Assay for Inhibitors of Aldehyde Dehydrogenase 1 (ALDH1A1). Purified ALDH1A1, NADH fluorescence, propionaldehyde substrate. Potency, µM (titrated, usually from 75.3 µM), for inactives: at the highest dose activity, negative = inhibition, hits mostly inhibitors. 220,000 compounds, 7.3% hits. AID 1030, 2008;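 further: potency means the concentration at half of the fitted maximal effect; plate controls were no enzyme wells and a reference inhibitor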
HPGD inh – qHTS Assay for Inhibitors of HPGD (15-Hydroxyprostaglandin Dehydrogenase); Potency, µM, without a hit: at the top dose activity change, negative = inhibition, hits mostly inhibitors; 15-hydroxyprostaglandin dehydrogenase [NAD(+)] (Homo sapiens), P15428; AID 894, 2007; purified HPGD, NADH fluorescence kinetic, PGE2 substrate; 150,000 compounds, 4.3% hits; further: potency means the concentration at half of the fitted maximal effect
Target sequence (P15428 whole entry, looked up): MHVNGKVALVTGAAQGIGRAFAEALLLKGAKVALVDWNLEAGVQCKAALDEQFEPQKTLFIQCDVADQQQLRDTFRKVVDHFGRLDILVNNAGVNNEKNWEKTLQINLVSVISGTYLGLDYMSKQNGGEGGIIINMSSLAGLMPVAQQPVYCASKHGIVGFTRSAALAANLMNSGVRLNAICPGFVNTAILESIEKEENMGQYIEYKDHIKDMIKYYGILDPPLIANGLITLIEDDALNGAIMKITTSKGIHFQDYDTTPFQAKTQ
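20 nM HPGD preincubated 15 min at room temperature with compound in 50 mM Tris-HCl pH 8, 0.01% Tween 20. Started with 1 mM NAD+ and 30 uM prostaglandin E2; NADH fluorescence (360/450 nm) read 5 times over 30-s intervals, last minus first.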
* hit, by the source's call; [ ] = dose if it differs, or a comment. Unless noted, the call rests on the fitted dose curve; in most records, active means well fitted inhibition curve with a large enough effect (not every such curve was filed as active); inconclusive means small, poorly fitted or top-dose-only effect, or another doubt; inactive means no such curve, though single readings can be large or run the other way. Unless noted, on the % scale 0 is the no-effect control and ±100 the full control effect.

O=C(O)c1ccc(/C=N/NC(=O)c2cc(-c3ccc4c5c(cccc35)CC4)n[nH]2)cc1 was read as ALDH1A1 inh -11%.
`COC(=O)C/C=C/[C@@H](C)[C@H](O)c1ccccc1Br` gave ALDH1A1 inh 12% and HPGD inh 2%.
`COc1ccc(-c2n(CC(=O)OC3CC(C)CCC3C(C)C)c3ccccc3[n+]2C)cc1` (configuration not stated) gave ALDH1A1 inh 6.3µM*.
For COc1ccc(N=Nc2nc3ccc(Br)cc3n2C)cc1 the results were PNC assembly inh -20, ALDH1A1 inh inconclusive and HPGD inh -5%.
Screening CCn1c2ccc(/C(C)=N\O)cc2c2cc(/C(C)=N\O)ccc21 returned PNC assembly inh -22, ALDH1A1 inh -2% and HPGD inh 2.8µM*.
For CC1CCc2c(sc(NC(=O)c3ccc(Cn4cc([N+](=O)[O-])cn4)o3)c2C#N)C1 (configuration not stated) the results were PNC assembly inh -6, ALDH1A1 inh 25µM* and HPGD inh -22%.
For C=CCOC(=O)N[C@H](/C(C(=O)OC)=C(\C)NCc1ccccc1)c1cccc(OC)c1 the results were ALDH1A1 inh 3% and HPGD inh -8%.
Screening C=CCNC(=S)Nc1nc2c(cc1C(=O)OCC)CCCC2 returned PNC assembly inh 53, ALDH1A1 inh inconclusive and HPGD inh -6%.
Screening Cc1nc(NC(=O)c2ccccc2)sc1-c1csc(Nc2ccc(Cl)cc2)n1 returned PNC assembly inh inconclusive, ALDH1A1 inh inconclusive and HPGD inh -23%.
[S-]C(=Nc1ccc(Cl)cc1)N[n+]1ccccc1 was read as PNC assembly inh -23, ALDH1A1 inh 4% and HPGD inh 6.3µM*.
Screening O=C(O)c1ccc(C(=O)O)c(C(=O)O)c1.[NH-][C@@H]1CCCC[C@@H]1[NH-].[Pt] returned ALDH1A1 inh -8%[13.5 µM] and HPGD inh -7%.
`O=c1[nH]c2ccc(N=Cc3c(O)ccc4cc(Br)ccc34)cc2[nH]1` gave PNC assembly inh 79, ALDH1A1 inh 1µM* and HPGD inh -24%.
Cc1[nH]n(-c2ncc(-c3ccccc3)s2)c(=O)c1C(c1ccc(Br)cc1)C(C#N)C#N (configuration not stated) was read as PNC assembly inh -6, ALDH1A1 inh 13µM* and HPGD inh 10µM*.
`Cc1cc(C)nc(SCC(=O)N2CCOCC2)n1` gave PNC assembly inh inconclusive, ALDH1A1 inh 8% and HPGD inh -11%.
Cc1ccc(C2OCC3(CO)COC(c4ccc(C)cc4)N23)cc1 (configuration not stated) was read as PNC assembly inh -1, ALDH1A1 inh 4.5µM* and HPGD inh -11%.
`CC(=O)n1c2c(c3ccccc31)OC(N)=C(C#N)C2c1ccc(C(C)C)cc1` (configuration not stated) gave PNC assembly inh -19, ALDH1A1 inh inconclusive and HPGD inh -15%.
COc1ccc(S(=O)(=O)Nc2ccccc2C)cc1 was read as PNC assembly inh inconclusive, ALDH1A1 inh 2% and HPGD inh -1%.
For OCC(O)C(O)[C@H](O[C@H]1OC(CO)C(O)C(O)C1O)[C@H](O)CO (some centres not stated) the results were ALDH1A1 inh -4% and HPGD inh -5%.
Screening O=[N+]([O-])c1nn(-c2ccc3c(c2)OCCO3)n(O)c1=NCc1ccc(F)cc1 returned PNC assembly inh 84, ALDH1A1 inh -1% and HPGD inh 20µM*.
`C/C(C=O)=C/c1ccccc1` gave ALDH1A1 inh inconclusive and HPGD inh -2%.
N#Cc1ccc(C(=O)CSc2nnc(-c3ccc(C(F)(F)F)cn3)s2)cc1 was read as ALDH1A1 inh 35µM*.
Cc1ccc(-n2nnnc2SCC(=O)N2CCc3ccccc3C2)c(C)c1 was read as PNC assembly inh inconclusive, ALDH1A1 inh inconclusive and HPGD inh -10%.
For CC1=NN(c2ccc(Br)cc2)C(=O)/C1=C/c1cccs1 the results were PNC assembly inh inconclusive, ALDH1A1 inh 2.2µM* and HPGD inh 14µM*.
`O=S(=O)(c1ccc(Cl)c(C(F)(F)F)c1)N1CCN(c2ccccn2)CC1` gave ALDH1A1 inh 2%.
For CCOC(=O)c1ccc(NC(=O)CSC(=S)N2CCOCC2)cc1 the results were ALDH1A1 inh -1%.
Screening Cc1nn2c(CN(C(=O)CN3CCOCC3)c3ccccc3)nnc2c2ccccc12 returned PNC assembly inh -21, ALDH1A1 inh 18µM* and HPGD inh -3%.
Cc1[nH]c(=O)[nH]c(=O)c1/C=N/NC(=O)[C@H](C)NC(=O)OC(C)(C)C was read as PNC assembly inh -106*, ALDH1A1 inh 0% and HPGD inh -12%.
Screening COc1cc(OC)cc(C(=O)N[C@H](C(=O)OCC(=O)c2ccc3c(c2)NC(=O)CO3)C(C)C)c1 returned PNC assembly inh 30, ALDH1A1 inh 22µM* and HPGD inh -20%.
Cn1nc(-c2ccc(N3CCCCC3)c(NC(=O)c3ccco3)c2)c2ccccc2c1=O was read as PNC assembly inh inconclusive, ALDH1A1 inh 32µM* and HPGD inh -29%.
For COc1ccc(OC)c(NC(=O)c2cc3n(n2)C(C(F)(F)F)CC(c2ccc4c(c2)OCO4)N3)c1 (configuration not stated) the results were PNC assembly inh -24, ALDH1A1 inh 8% and HPGD inh -12%.
Screening Cc1nc2c(n1C1CCCCC1)C(=O)c1ccccc1C2=O returned PNC assembly inh 26, ALDH1A1 inh inconclusive and HPGD inh -9%.
For Cc1ccccc1OCCC(=O)NCCc1ccc(S(N)(=O)=O)cc1 the results were PNC assembly inh -3, ALDH1A1 inh 19% and HPGD inh -3%.
For COc1ccc(/C=N/NC(=O)c2ccc(C)cc2)cc1CN1CCN(c2ccc(F)cc2)CC1 the results were PNC assembly inh inconclusive, ALDH1A1 inh 2% and HPGD inh -27%.
`CCOC(=O)/C(=N\Nc1ccccc1Cl)N1CCN(C)CC1` gave PNC assembly inh -20, ALDH1A1 inh 6% and HPGD inh -1%.
Cc1cccc(-c2nnc(SCC(=O)Nc3ncccn3)n2C)c1 was read as ALDH1A1 inh -6%.
For COc1ccc(C(=O)N/C(=C\c2ccco2)C(=O)NCCCn2ccnc2)cc1 the results were PNC assembly inh inconclusive, ALDH1A1 inh -9% and HPGD inh -15%.
`COc1cc(/C=C2\SC(=O)N(Cc3ccc(Cl)cc3)C2=O)cc([N+](=O)[O-])c1O` gave ALDH1A1 inh 2.5µM*.
`CC1=C(C(=O)OC2CCCCC2)C(c2cccnc2)n2nnnc2N1` (configuration not stated) gave PNC assembly inh 7, ALDH1A1 inh 10% and HPGD inh -28%.
`CN1CCc2c(sc(/N=C/c3ccco3)c2C(N)=O)C1` gave PNC assembly inh -14 and ALDH1A1 inh inconclusive.
`CO/N=C1/[C@H]2O[C@@H]2[C@@H](O)[C@H]2[C@H]1CCn1c(=O)n(-c3ccccc3)c(=O)n12` gave ALDH1A1 inh -6%[13.5 µM].
COc1c(Cl)cc(C(=O)Nc2ccccc2C(=O)O)cc1Cl was read as PNC assembly inh 45, ALDH1A1 inh 13µM* and HPGD inh 14µM*.
For Cc1ccc(OC(=O)NC2CCS(=O)(=O)C2)cc1C (configuration not stated) the results were PNC assembly inh inconclusive, ALDH1A1 inh 5% and HPGD inh -2%.
CCOC(=O)c1c(NC(=O)CS(=O)(=O)c2cn(CC)c3ccccc23)sc2c1CCCC2 was read as PNC assembly inh 35, ALDH1A1 inh 13µM* and HPGD inh -19%.
Screening COc1ccc(C(=O)c2c[nH]c(C(=O)NCc3ccco3)c2)cc1 returned PNC assembly inh -16, ALDH1A1 inh inconclusive and HPGD inh inconclusive.
